We go through 52 molecules from PubChem BioAssay AID720551 (National Center for Advancing Translational Sciences (NCATS), 2013).

The structures appear in SMILES notation. Out of some 340,000 compounds screened, about 1,300 (0.38%) were called active. What follows is part of a selection rich in actives, with near analogues and random picks from the rest. Values without a mark were called inactive.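 The calls were made as follows: active = maximum activity change below -70%; inconclusive = maximum activity change between -70% and -50%; inactive = maximum activity change above -50%.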
% is scaled to controls: 0 for no effect and ±100 for the full control effect.

Voltage-gated inwardly rectifying potassium channel KCNH2 (Homo sapiens), sequence (Q12809 whole entry, looked up): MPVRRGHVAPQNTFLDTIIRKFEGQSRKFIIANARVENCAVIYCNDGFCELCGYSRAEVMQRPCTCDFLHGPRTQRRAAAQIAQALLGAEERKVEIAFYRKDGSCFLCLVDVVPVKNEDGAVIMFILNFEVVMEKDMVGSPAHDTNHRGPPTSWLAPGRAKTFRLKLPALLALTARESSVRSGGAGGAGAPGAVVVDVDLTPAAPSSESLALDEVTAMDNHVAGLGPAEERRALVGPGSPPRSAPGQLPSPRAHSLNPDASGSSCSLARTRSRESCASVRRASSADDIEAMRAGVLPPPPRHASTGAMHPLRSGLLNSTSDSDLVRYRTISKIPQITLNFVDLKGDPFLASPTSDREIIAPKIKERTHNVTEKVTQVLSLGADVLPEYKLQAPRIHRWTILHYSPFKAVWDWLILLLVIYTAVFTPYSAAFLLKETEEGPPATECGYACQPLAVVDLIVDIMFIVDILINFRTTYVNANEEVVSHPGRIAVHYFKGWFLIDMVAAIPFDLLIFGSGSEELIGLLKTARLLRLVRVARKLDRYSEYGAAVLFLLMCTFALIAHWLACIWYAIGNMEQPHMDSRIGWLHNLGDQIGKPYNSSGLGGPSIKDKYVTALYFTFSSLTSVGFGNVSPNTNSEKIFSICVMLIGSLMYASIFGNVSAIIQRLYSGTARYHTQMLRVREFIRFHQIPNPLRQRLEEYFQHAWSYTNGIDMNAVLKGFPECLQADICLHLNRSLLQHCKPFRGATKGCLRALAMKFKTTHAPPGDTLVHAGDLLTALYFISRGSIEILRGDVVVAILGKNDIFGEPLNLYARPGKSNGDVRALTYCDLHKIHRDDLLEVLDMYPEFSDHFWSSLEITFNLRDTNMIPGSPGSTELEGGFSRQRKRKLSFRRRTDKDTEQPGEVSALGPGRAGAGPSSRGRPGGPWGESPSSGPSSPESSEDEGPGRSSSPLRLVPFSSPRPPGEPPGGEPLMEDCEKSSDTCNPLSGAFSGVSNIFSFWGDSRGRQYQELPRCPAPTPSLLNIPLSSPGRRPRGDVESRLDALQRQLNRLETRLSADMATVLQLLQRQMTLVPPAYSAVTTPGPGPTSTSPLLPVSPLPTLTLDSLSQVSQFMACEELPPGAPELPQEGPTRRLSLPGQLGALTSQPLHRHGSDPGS

The target in the assay is Voltage-gated inwardly rectifying potassium channel KCNH2 (Homo sapiens) (UniProt Q12809). The assay is described as follows: qHTS for Inhibitors of KCHN2 3.1: Wildtype qHTS. As to conditions: U2OS, BacMam KCNH2, thallium flux FluxOr; at 1.84 µM; hits give low values. In outline:
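U2OS cells transduced with wild-type KCNH2 virus are loaded with FluxOr dye for 45 min, and thallium flux is measured in kinetic reads before and after stimulation buffer. Rate constants are normalized to DMSO controls.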
`Cc1ccccc1SCC(=O)OCC(=O)N1CC(=O)Nc2ccccc21`: the activity change was 7.23%.

As to `CC(C)N=C1CCCC1C(=S)SSC(=S)C1CCCC1=NC(C)C` (configuration not stated), the activity change was -26.8%.

As for `Cc1cc(NC(=O)c2ccco2)c(=O)n(Cc2c(F)cccc2Cl)c1`, the activity change is -11.4%.

Take `Cc1ccc(S(=O)(=O)N2C[C@@H](C)[C@]3(C2)[C@H](O)[C@H](OC(=O)NCc2ccccc2)C[C@H]2C(=O)N(c4ccccc4)C(=O)[C@H]23)cc1`: the activity change is -2.73%.

Take `Cn1c(CCN2CCN(c3ccccn3)CC2)nc2cc(NS(=O)(=O)c3ccc(F)cc3)ccc21`: the activity change is -20.6%.

As to `COc1ccc(C(=O)Nc2sc(C)c(C)c2CN2CCOCC2)cc1`, the activity change is -3.94%.

As to `COc1ccc(OC)c(CN2CCN(C(=O)CNC(=O)c3cc(C)cc(C)c3)CC2)c1`, the activity change was -138% (active).

On to `Cc1cc(C)c[n+](-c2nc3ccccc3nc2[N-]S(=O)(=O)c2cccs2)c1`, for which the activity change is -111% (active).

For `CN(C)C1=NC[C@H](Cc2ccccc2)N1CCc1ccc(F)cc1`, the activity change was -88.4% (active).

Regarding `CCC(c1nnnn1Cc1ccco1)N(Cc1cc2cc(OC)ccc2[nH]c1=O)C1CCCCC1` (configuration not stated), the activity change is 0.509%.

With `CN(C)/C=C(/C(=O)c1ccc(Cl)cc1)S(=O)(=O)c1ccccc1`, the activity change was 0.0109%.

As to `COC(=O)C[C@H]1C[C@@H]2c3cc(NC(=O)Nc4ccccc4)ccc3O[C@@H]2[C@@H](CO)O1`, the activity change is -0.954%.

In the case of `O=C(CCCN1CCc2[nH]c3ccc(F)cc3c2C1)c1ccc(F)cc1`, the activity change was -94.7% (active).

With `Cc1ccc(-c2ccc(C3=CC(=O)CC(C)(C)C3=O)cc2)cc1`, the activity change is -2.66%.

`CCOc1ccc(C2c3[nH]c4ccccc4c3CCN2Cc2cn(CC)nc2C)cc1` (configuration not stated): the activity change is 23.4%.

On to `CCc1cc(C(=O)N(CC)CC(=O)Nc2c(F)cccc2F)sc1C`, for which the activity change was 1.41%.

Regarding `Cc1ccc(C(=O)N[C@H](C(=O)N2CCN(c3ncccn3)CC2)C(C)C)cc1`, the activity change was 1.07%.

`COc1cccc(CC2(CO)CCCN(CC3=Cc4cc(OC)ccc4OC3)C2)c1` (configuration not stated): the activity change is 8.29%.

For `CN(C)C(CNC(=O)c1cccc(S(=O)(=O)N2CCc3ccccc3C2)c1)c1ccccc1` (configuration not stated), the activity change was 19.3%.

Regarding `CCCCN1C(=O)C(CC(=O)NCc2cccs2)CC(C(=O)N2CCOCC2)=C1C` (configuration not stated), the activity change was -2.88%.

Regarding `CC1CCC2(CC1)NC(=O)N(CC(=O)NCc1ccco1)C2=O` (configuration not stated), the activity change is 5.92%.

As to `C#CCN(C[C@@H]1[C@@H](OC(=O)NC2CC2)[C@@H](OC(=O)NC2CC2)Cn2c(=O)ccc(=O)n21)S(=O)(=O)c1ccc(C)cc1`, the activity change was 2.34%.

For `CC(=O)c1ccc(OCC(=O)N(C)C2CCS(=O)(=O)C2)cc1` (configuration not stated), the activity change is -11.1%.

As to `C/C(COc1ccccc1)=N\NC(=O)c1nnn(-c2nonc2N)c1-c1ccc(C)cc1`, the activity change is 4.6%.

With `COc1ccc2c(Cl)c(C(=O)NCc3ccco3)sc2c1`, the activity change is -70.1% (active).

With `O=c1[nH]nc(Cc2ccccn2)c2ccccc12`, the activity change is -160% (active).

On to `O=C(CCN1CCCCC1)Nc1ccc(F)c(F)c1`, for which the activity change is -2.99%.

Turning to `O=C(c1ccc(CS(=O)Cc2ccccc2Cl)o1)N1CCN(c2ccccc2)CC1` (configuration not stated), the activity change is 7.11%.

Take `COC(=O)C[C@H]1C[C@@H]2c3cc(N(C)C)ccc3O[C@@H]2[C@H](CO)O1`: the activity change was -11.4%.

Consider `COCC(=O)Nc1c(C(=O)N2CCCC2)oc2ccccc12`, for which the activity change is -3.28%.

For `Cc1cc2ccccn2c1C(=O)c1cccc(F)c1`, the activity change was -0.532%.

Turning to `COc1ccc(-c2ccc(CN3C(C(C)C)C(=O)N(Cc4cn(CC5CCCCC5)nn4)CCS3(=O)=O)cc2)cn1` (configuration not stated), the activity change is 6.66%.

Regarding `O=C(Nc1ccc(Br)cc1)C1CCC(=O)N1Cc1ccccc1Cl` (configuration not stated), the activity change is -94.2% (active).

On to `CCN1CCN(CC(=O)Nc2sc3c(c2C#N)CCC3)CC1`, for which the activity change was 5.2%.

As to `O=C(Nc1ccnn1C1CCN(C/C=C/c2ccc(F)cc2)CC1)C1CCCC1`, the activity change is -105% (active).

With `Cc1ccc(S(=O)(=O)N2C[C@H]3C(=O)C[C@@H](c4cccc5ccccc45)N(S(=O)(=O)c4ccc(C)cc4)[C@H]3C[C@H]2c2ccc(Cl)cc2)cc1`, the activity change is 5.59%.

For the molecule `C[C@@H]1CN([C@H](C)CO)C(=O)CCCn2cc(nn2)CO[C@H]1CN(C)S(C)(=O)=O`, the activity change is -23.5%.

Turning to `CCOc1ccccc1NC(=S)N1CCN(c2cccc(C)c2C)CC1`, the activity change is -2.86%.

As to `CC1(C)Cc2cccc(OCC(=O)Nc3nccs3)c2O1`, the activity change is -0.616%.

As for `Cc1ccccc1C#CC1=CC(=O)CC(C)(C)C1`, the activity change was 11%.

In the case of `Cc1cccc(C(=O)C(O)(c2ccccc2)C2CCCCC2=O)c1` (configuration not stated), the activity change is 8.63%.

For `OCC1OC(n2cnc3c(N4CCCC4)ncnc32)C(O)C1O` (configuration not stated), the activity change is -11.6%.

As for `O=C1CN(C(=O)COc2c(Cl)cccc2Cl)c2ccccc2N1`, the activity change was -143% (active).

Turning to `O=C(CCN1CCN(C/C=C/c2ccccc2)CC1)Nc1ccccc1Cl`, the activity change was -76.7% (active).

For the molecule `O=C(NCCc1ccccc1)/C(=C\c1ccc([N+](=O)[O-])cc1)NC(=O)c1ccccc1`, the activity change was 23.3%.

Take `COc1ccc(CN2C[C@H]3CON(C)[C@H]3C[C@H]2c2ccc(-c3cccc(F)c3)cc2)cc1`: the activity change is -20.5%.

Take `CN(CC(=O)Nc1ccc(F)cc1)C(=O)c1ccc(-c2ccc(Cl)cc2)o1`: the activity change was -18.6%.

Turning to `COCCn1c(SCC(=O)Nc2ccc(F)cc2F)nc2c(c1=O)SCC2`, the activity change is -2.69%.

`CC(CN1CCC(n2nccc2NC(=O)C2CCCC2)CC1)c1ccccc1` (configuration not stated): the activity change was 15.8%.

Take `CC1CN(C(=O)CCC(=O)NCc2cccnc2)c2ccccc2O1` (configuration not stated): the activity change is -2.13%.

With `CCCS(=O)(=O)N1CCC(CCOc2ccccc2)(C(=O)OCC)CC1`, the activity change was 9.17%.

As to `Cc1c(C(=O)NNC(=O)c2ccncc2)oc2ccccc12`, the activity change is -13.1%.
